Test results from PubChem BioAssay (NCATS).

biological target: Lysosomal acid glucosylceramidase (Homo sapiens) (UniProt P04062); assay: Glucocerebrosidase-p2 (AID 348); details: purified GBA, blue fluorogenic substrate, 40 min
Summary of the method: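 Normal human glucocerebrosidase (0.2 nM) with blue fluorogenic substrate (80 uM final) in citrate/phosphate pH 5.9 with 10mM sodium taurocholate, 0.01% tween-20; 40 min RT, NaOH/glycine stop; fluorescence Ex 365/Em 440; AC50 from a titration from 0.6 nM upwards.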
Potency is read from the fitted curve at half-maximal effect.

Lysosomal acid glucosylceramidase (Homo sapiens), sequence (P04062 whole entry, looked up): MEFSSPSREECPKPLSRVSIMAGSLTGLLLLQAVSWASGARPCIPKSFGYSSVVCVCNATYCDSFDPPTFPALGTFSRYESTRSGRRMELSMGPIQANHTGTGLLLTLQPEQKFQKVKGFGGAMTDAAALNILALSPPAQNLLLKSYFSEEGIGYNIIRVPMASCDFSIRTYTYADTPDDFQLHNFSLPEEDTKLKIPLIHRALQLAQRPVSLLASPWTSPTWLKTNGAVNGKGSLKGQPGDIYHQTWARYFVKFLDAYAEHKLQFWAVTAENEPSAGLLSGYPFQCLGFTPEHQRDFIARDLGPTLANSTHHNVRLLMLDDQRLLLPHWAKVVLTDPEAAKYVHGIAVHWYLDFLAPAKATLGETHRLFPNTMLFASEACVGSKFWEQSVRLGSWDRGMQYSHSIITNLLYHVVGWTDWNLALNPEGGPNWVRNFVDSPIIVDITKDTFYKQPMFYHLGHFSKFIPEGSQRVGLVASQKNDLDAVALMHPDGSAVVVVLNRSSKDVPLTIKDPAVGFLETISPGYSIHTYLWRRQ

Potency, inactive:
Clc1ccccc1-c1nc(-n2ccnc2)c2ccccc2n1 > 11.4 µM
COc1ccccc1CNc1ncncc1-c1ccccc1C(F)(F)F > 11.4 µM
c1ccc(Nc2nc(-c3cccnc3)nc3ccccc23)cc1 > 11.4 µM
c1ccc(CNc2nc(-c3cccnc3)nc3ccccc23)cc1 > 11.4 µM
CN(C)c1ncc2nc(CCc3ccccc3)c(=O)n(CCc3ccccc3)c2n1 > 11.4 µM
COc1ccc(-n2c(=O)c(-c3cccs3)nc3cnc(N4CCN(C)CC4)nc32)cc1 > 11.4 µM
CCNc1ncc2ncc(=O)n(Cc3cccc(OC)c3)c2n1 > 11.4 µM
CCNc1ncc2nc(CCc3ccccc3)c(=O)n(Cc3cccc(OC)c3)c2n1 > 11.4 µM
Cn1c(=O)c(-c2ccccc2)nc2cnc(N3CCOCC3)nc21 > 11.4 µM
Cn1c(=O)c(-c2ccc(Cl)cc2)nc2cncnc21 > 11.4 µM
COc1cccc(Cn2c(=O)c(CCc3ccccc3)nc3cnc(N(C)C)nc32)c1 > 11.4 µM
c1ccc2c(NCCN3CCOCC3)nc(-c3ccoc3)nc2c1 > 11.4 µM
Cc1nc2cnc(N3CCN(C)CC3)nc2n(CCc2ccccc2)c1=O > 11.4 µM
CN(C)c1ncc2nc(CCc3ccccc3)c(=O)n(CCC#N)c2n1 > 11.4 µM
